Hits are enriched below; roughly 3.5% of the tested compounds scored in any of these assays.
TEAD-YAP inh: TEAD-YAP interaction inhibition; HEK-TIYL cells, TEAD-Gal4/YAP UAS-luciferase luminescence; inhibition, % at 9.12 µM; actives 1.4% (n = 640,000); in the data active = inhibition above about 32%;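 note: 0% = median of test compound wells and 100% = reference inhibitor wells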
GPR151 activ: human GPR151 activation. activation, % at 11.2 µM. PathHunter beta-arrestin GPR151 cells, luminescence. Q8TDV0. AID 1508602. actives 1% (n = 650,000); in the data active = activation above about 4.9%;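 note: 0% = median of compound wells and 100% = cells with positive control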
MITF primary: human MITF inhibition, primary screen; O75030; AlphaScreen MITF homodimerization, bead proximity signal; inhibition, % at 2.6 µM; actives 0.91% (n = 650,000); in the data active = inhibition above about 50%;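 note: 0% = vehicle wells with protein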
Target sequence (O75030 whole entry, looked up): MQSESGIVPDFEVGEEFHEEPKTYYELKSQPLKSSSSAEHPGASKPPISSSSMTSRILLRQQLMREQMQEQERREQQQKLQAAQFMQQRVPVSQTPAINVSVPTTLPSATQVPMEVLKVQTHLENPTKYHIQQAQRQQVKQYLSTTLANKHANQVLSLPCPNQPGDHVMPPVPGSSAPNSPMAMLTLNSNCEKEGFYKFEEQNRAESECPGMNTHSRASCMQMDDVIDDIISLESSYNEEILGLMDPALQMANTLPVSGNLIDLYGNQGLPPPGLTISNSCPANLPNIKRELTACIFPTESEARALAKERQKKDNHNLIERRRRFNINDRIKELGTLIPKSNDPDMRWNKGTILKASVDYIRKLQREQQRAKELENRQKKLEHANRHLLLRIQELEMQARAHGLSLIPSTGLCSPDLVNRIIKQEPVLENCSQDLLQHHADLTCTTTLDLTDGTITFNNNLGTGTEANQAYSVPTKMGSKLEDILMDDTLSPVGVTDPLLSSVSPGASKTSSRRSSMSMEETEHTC
FBW7 activator: activators of human E3 ligase FBW7; actives 0.13% (n = 650,000); AlphaScreen FBW7–phospho-cyclin E peptide binding, activator screen; AID 1259310; Q969H0; normalized activity (activation), % at 26.1 µM; in the data active = normalized activity above about 1.9%;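 note: purified mutant Fbw7 with reduced substrate affinity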
The depositor's hits bear a star; . = no result given.

SMILES | TEAD-YAP inh | GPR151 activ | MITF primary | FBW7 activator
Cc1ccccc1-c1nc2ccccc2[nH]1 | -53 | -2 | 24 | 0
Cn1c(=O)n(CC(=O)NC2CCCCC2)c(=O)c2c(N3CCN(C(=O)C4CC4)CC3)ccnc21 | 8 | 1 | -8 | 0
COC(=O)COc1ccc(NS(=O)(=O)c2ccc(NC(C)=O)cc2)cc1 | 4 | -1 | 9 | 1
CSc1cccc(NC(=O)c2ccccc2Cl)c1 | -31 | -1 | 15 | 0
COCCNc1ncnc2scc(-c3ccccc3)c12 | 36* | 1 | -9 | 0
Cc1cccc(NC(=O)c2ccc(N3CCCCCC3)c([N+](=O)[O-])c2)c1 | 0 | 0 | 11 | 0
Oc1c(Br)cc(CN2CCOCC2)c2cccnc12 | 75* | 0 | 102* | -1
CC1CCCN(C(=O)CSc2nnc3c4ccccc4n(C)c3n2)C1 (stereo unspecified) | -7 | 0 | -3 | 0
CCC(=O)NC(c1ccccc1OC)c1ccc2cccnc2c1O (stereo unspecified) | 44* | 1 | 43 | -2
O=C1CC[C@@H](C(=O)N2CCC(Oc3ccc(C(=O)NCCc4ccccc4)cc3)CC2)N1 | 40* | 0 | 0 | 0
C=CCNC(=O)N1CCc2nc(-c3ccc(OC)cc3C)c3c(c2C1)CO[C@@H](c1ccccc1)C3 | . | 1 | 2 | 0
CCc1ccccc1NC(=O)c1ccc(NCc2ccc(C)cc2)c([N+](=O)[O-])c1 | 57* | 4 | 1 | 0
COc1cccc(/C=N\N2CCN(c3ccc(Cl)cc3)CC2)c1O | 7 | -1 | 0 | 0
O=C(NCCOc1ccccc1F)c1ccc2ccccc2n1 | 58* | -3 | -5 | 0
CCOC(=O)CCC(=O)Nc1ccc(C(N)=O)cc1 | 5 | 0 | -3 | 1
Cc1ccnc(-c2ncn(-c3ccc(Nc4nccc(-c5cc(F)cc(N6CCOCC6)c5)n4)cc3)n2)c1 | 28 | 1 | -8 | 0
O=C(NCc1ccc(Cl)cc1Cl)Nc1ccccc1 | -45 | -1 | 14 | 1
COCC1CCCCN1Cc1nc(-c2ccc(OC)c(OC)c2OC)no1 (stereo unspecified) | -2 | 1 | -8 | 0
Cc1ccc(S(=O)(=O)N2CCOCC2)cc1NC(=O)c1cc(F)c(F)c(F)c1F | 10 | -1 | -7 | 0
OCc1cccc(-c2cnn3c(N4CCC[C@H]4CO)ccnc23)c1 | 66* | 2 | -15 | 0
COc1ccc(-c2nsc3c(N4CCCCC4)ncnc23)cc1 | 83* | -1 | -12 | 0
CCc1ccc(NC(=O)COc2cccc(Cl)c2)cc1 | 8 | -2 | 12 | 0
O=C(Nc1ccc(I)cc1)c1cc([N+](=O)[O-])ccc1Cl | 38* | -1 | -18 | 0
O=C(NC1CC1)c1ccc(-c2nc(NCc3nc4ccccc4[nH]3)c3ncn(C4CCCCC4)c3n2)cc1 | 45* | -1 | 5 | 0
O=C(CSc1nnc(-c2ccccc2O)n1-c1ccccc1)Nc1nccs1 | 54* | -1 | 2 | 0
SMILES | TEAD-YAP inh | GPR151 activ | MITF primary | FBW7 activator
CCC/C(O)=C1\C(=O)CC(C)(C)CC1=Nc1ccc(OC)cc1OC | 55* | 0 | 17 | 0
C[C@H]1[C@@H](OC(=O)CCC(=O)O)O[C@@H]2OC3(C)CC[C@H]4[C@H](C)CC[C@@H]1[C@@]24OO3 | 82* | 0 | -1 | 0
O=C(CSc1nc2ccccc2c(=O)n1CCCN1CCCCC1)Nc1ccccc1Cl | -18 | 2 | -7 | 0
Fc1ccccc1C1CCN(Cc2cccnc2)CC1 | -4 | 0 | 35 | 0
CCCC(=O)NC(c1ccccc1Cl)c1ccc2cccnc2c1O (stereo unspecified) | 95* | 1 | 53* | -1
COc1ccc(CNC(=O)Cn2nc(C)n3c(cc4cc(C)ccc43)c2=O)cc1 | 4 | -1 | 2 | 0
Oc1ccc(-c2ncccn2)cc1CN1CCN(c2ccccc2F)CC1 | 1 | 1 | 7 | 0
COc1ccc(-c2nc3c(c4c2C[C@H](c2ccccc2)OC4)CN(C(=O)N[C@@H](C)c2ccccc2)CC3)c(C)c1 | . | -1 | -5 | 0
CCOC(=O)c1c(N)sc(C(=O)Nc2ccccc2C(F)(F)F)c1C | 14 | 3 | 6 | 0
COc1cc(C)c(/C=C2/NC(=O)NC2=O)cc1C(C)C | 44* | 2 | -4 | 0
COc1ccc(OC(=O)c2cccc(Br)c2)cc1 | -4 | 1 | 19 | 0
CC(C)N(C)C(=O)CC1C(=O)NCCN1Cc1cccc(C(F)(F)F)c1 (stereo unspecified) | 9 | 0 | -9 | 0
O=c1/c(=C\c2ccc(-c3ccccc3F)o2)sc2nc3ccccc3n12 | 7 | -1 | 14 | 0
Cc1nc(C)n(-c2ccc(Nc3nccc(-c4cccc(-n5ccnn5)c4)n3)cc2)n1 | 44* | 4 | 15 | 0
N#Cc1cc(-c2ccnc(Nc3cccc(CN4CCCCC4)c3)n2)cc(N2CCOCC2)c1 | 86* | -1 | 16 | 0
c1ccc(C2=NNC(c3ccccc3)=NN2)cc1 | 42* | -6 | 5 | 0
O=C1c2c(Cl)c(Cl)c(Cl)c(Cl)c2C(=O)N1c1ccc([N+](=O)[O-])cc1O | -6 | 1 | 12 | 0
Cn1c(=O)oc2cc(S(=O)(=O)NCCN3CCN(c4ccccc4F)CC3)ccc21 | 1 | 0 | 14 | 0
CC(C)n1cnc2c(NCc3nc4ccccc4[nH]3)nc(Nc3ccc4ncccc4c3)nc21 | 40* | -1 | 13 | 0
O=C(NCCc1ccccc1)c1ccc2c(c1)NC(=O)c1ccccc1S2 | 53* | 0 | -1 | 0
COc1cc(Nc2cccc(C(=O)NCCc3ccc(O)cc3)n2)cc(OC)c1OC | 35* | 1 | 13 | 0
CS(=O)(=O)N(CC(=O)NCCC1=CCCCC1)c1ccc(F)c(Cl)c1 | 1 | -2 | -19 | 0
CCN(CC)c1ccc(N=Nc2ncn[nH]2)cc1 | 44* | -1 | 36 | -2
O=C1OC(c2cccc(I)c2)=N/C1=C\c1ccc2c(c1)OCO2 | -7 | -1 | 16 | 1
N=C1C(c2nc3ccccc3[nH]2)=C(O)CN1c1ccc([N+](=O)[O-])cc1 | -17 | 0 | -3 | 0
Cc1ccc(Cn2c(=O)c3cccnc3n(CC(=O)Nc3ccccc3C)c2=O)cc1 | -10 | 3 | -2 | 0
COc1cc(Cl)c(C)cc1NC(=O)Cc1noc2ccccc12 | -15 | 3 | 22 | 0
Cc1ccnc(NC(=O)C(C)N2Cc3ccccc3C2=O)c1 (stereo unspecified) | 89* | 2 | -2 | 0
O=C(Nc1nc2ccc([N+](=O)[O-])cc2s1)c1cc2ccccc2o1 | -24 | 2 | -1 | 0
c1cnc2ccc(Nc3nc(NCc4nc5ccccc5[nH]4)c4ncn(-c5ccsc5)c4n3)cc2c1 | 49* | 0 | -16 | 42*
